Compounds with a hit are over-represented: about 8% of the library has one in this group of screens.
HCV inh: blocks hepatitis C virus | Huh7.5.1 HCVcc-Cre infection, luciferase reporter, 44 h | Potency, µM (top dose mostly 41.8 µM), actives largely listed as inhibitors | 340,000 compounds, 3.4% hits; active = well fitted inhibition curve with a large enough effect; inconclusive = small, poorly fitted or top-dose-only effect, or another doubt; inactive = no such curve, though single readings can be large or run the other way
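Reporter virus HCVcc-Cre (~0.5 moi) infects cells exposed to compound; seeding density 1,000 cells/well with 4 h settling beforehand. Luminescence, 15 sec read, taken 44 h post-infection following a 15 min RT substrate incubation.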
SARS PLP yeast: blocks SARS-CoV papain-like protease in a yeast assay; Potency, µM (doses to about 32.9 µM), most hits filed as activators; 330,000 compounds, 0.19% hits; S. cerevisiae expressing SARS-CoV PLpro, growth rescue; AID 485353; calls by dose curve; note: nearly all actives have a fitted effect of over 55% in size
MARV entry inh: inhibitors of Marburg virus binding or cell entry; Marburg virus pseudotyped entry inhibition, cell reporter; Potency, µM (top dose mostly 37.8 µM), usual class: inhibitors; 300,000 compounds, 1.8% hits; AID 540276; calls by dose curve; tested in HEK293 cells
LASV entry inh: Lassa virus entry inhibition; Potency, µM (series often up to 37.9 µM), actives largely listed as inhibitors; AID 540256; Lassa virus pseudotype entry inhibition, cell reporter; 300,000 compounds, 1.2% hits; calls by dose curve; tested in HEK293 cells; note: nearly all actives have a fitted effect of over 50% in size
FMDV inh: foot and mouth disease virus antiviral activity | FMDV antiviral cell-based qHTS | Potency, µM (series often up to 57.9 µM), actives largely listed as inhibitors | 410,000 compounds, 1.2% hits; calls by dose curve; tested in HEK293T cells; note: read-out not given here; nearly all actives have a fitted effect of over 45% in size
HCMV inh: human cytomegalovirus inhibition; 410,000 compounds, 4.5% hits; AID 1259415; activity change, negative = inhibition, % at 57.5 µM; HFF cells, HCMV-luciferase reporter, 72 h; stronger effect = lower value; in the data active = activity change below about -60%; inconclusive = no clear call, values can overlap the other calls; inactive = above about -39%
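After 16 h attachment at 37C, HFF cells received test compound and HCMV-luciferase (1 PFU/cell); reporter luminescence read 72 h later, data normalized against buffer-only and known inhibitor Salinomycin.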
Each line names hits and unclear results; the compound was inactive in the other large screens; ! = not confirmed by another sample.

Nc1nc(SCc2ccc([N+](=O)[O-])cc2)c2ncn([C@@H]3O[C@@H](CO)[C@@H](O)[C@H]3O)c2n1	none (no result: HCV inh, SARS PLP yeast, LASV entry inh, FMDV inh, HCMV inh)
Cc1ccc(CN(C(=O)COc2ccc(C(C)(C)C)cc2)C2CCS(=O)(=O)C2)o1 (stereo not given)	MARV entry inh inconclusive (no result: HCV inh, SARS PLP yeast)
C=CCNCCOCCOc1ccccc1-c1ccccc1	HCMV inh inconclusive (no result: MARV entry inh, LASV entry inh)
CC1C/C(=C\c2cccnc2)C(=O)/C(=C/c2cccnc2)C1 (stereo not given)	HCV inh inconclusive, MARV entry inh 2.1µM, LASV entry inh 2.9µM, FMDV inh 3.5µM, HCMV inh -101
CS(=O)(=O)N1CCc2cc(S(=O)(=O)Nc3ccc4c(c3)OCCO4)ccc21	HCV inh inconclusive, MARV entry inh inconclusive, HCMV inh -84.4
CCSc1ccc(C(=O)Nc2ccc(Br)cn2)cc1[N+](=O)[O-]	HCV inh inconclusive (no result: MARV entry inh, LASV entry inh)
O=C(Nc1ccc(Cl)cc1)Nc1ccc(Cl)c(C(F)(F)F)c1	HCMV inh -99 (no result: HCV inh, SARS PLP yeast, MARV entry inh, LASV entry inh, FMDV inh)
CCN(CC)S(=O)(=O)c1cc(NC(=O)c2ccc3c(c2)NC(=O)C(C)S3)ccc1C (stereo not given)	HCV inh 4µM, FMDV inh 25µM, HCMV inh -80 (no result: MARV entry inh, LASV entry inh)
O=C(Nc1ccc(S(=O)(=O)N2CCOCC2)cc1)C1CCN(S(=O)(=O)c2ccc(F)cc2)CC1	HCV inh inconclusive, HCMV inh -65.8
C=CC(C1=CC(=O)C(OC)=C(OC)C1=O)c1ccccc1 (stereo not given)	FMDV inh 25.1µM (no result: HCV inh, SARS PLP yeast, MARV entry inh, LASV entry inh, HCMV inh)
CCCOc1ccc(-c2cn3ccccc3n2)cc1	HCV inh inconclusive, HCMV inh -63.9 (no result: MARV entry inh, LASV entry inh)
CCCCOC(=O)c1[nH]c2c(c1C)C(=O)CC(c1cc(OC)c(OC)c(OC)c1)C2 (stereo not given)	HCV inh 2.51µM, FMDV inh 15.8µM, HCMV inh -63.0 (no result: LASV entry inh)
CCc1ccc(NC(=O)C(C)n2nnc3sc(-c4ccccc4)cc3c2=O)cc1 (stereo not given)	none (no result: HCV inh, SARS PLP yeast)
COc1ccc(S(=O)(=O)NCc2cccn2Cc2cccc(C)c2)cc1OC	none (no result: HCV inh, SARS PLP yeast, MARV entry inh)
CCOC(=O)c1oc2ccc(S(=O)(=O)n3nc(-c4ccccc4)cc3N)cc2c1C	FMDV inh inconclusive (no result: LASV entry inh)
CCN(CC)CCOC(=O)c1cc(Cl)c(N)cc1OC	HCV inh 4.47µM, MARV entry inh 12.6µM!, LASV entry inh inconclusive (no result: SARS PLP yeast)
CC(C)SCC(=O)Nc1ncc2c(n1)-c1ccccc1CC2	HCV inh inconclusive, LASV entry inh inconclusive, HCMV inh -64
Cc1nc2ncnn2c(N2CCCC(C(=O)Nc3ccccc3Br)C2)c1C (stereo not given)	HCV inh inconclusive, LASV entry inh inconclusive, FMDV inh inconclusive, HCMV inh -64
COc1ccc2[nH]c(=O)c(CN(C(=O)c3cccc(Cl)c3)c3ccccc3OC)cc2c1	none (no result: HCV inh, SARS PLP yeast)
Cc1ccc(NC(=O)c2ccc(NCCCN3CCC(C)CC3)c([N+](=O)[O-])c2)c(C)c1	HCV inh 11µM, HCMV inh inconclusive (no result: MARV entry inh, LASV entry inh)
Cn1c(=O)c2c(nc(Br)n2CC(=O)C23CC4CC(CC(C4)C2)C3)n(C)c1=O	HCV inh inconclusive, MARV entry inh 18µM, LASV entry inh inconclusive, FMDV inh inconclusive
Cc1cccc(NC(=O)C2CCCN(S(=O)(=O)c3ccc4c(c3)oc(=O)n4C)C2)c1 (stereo not given)	MARV entry inh inconclusive, HCMV inh active!
O=C(CCl)NCCNC(=O)c1cc(OCC(F)(F)F)ccc1OCC(F)(F)F	HCV inh 22µM, MARV entry inh inconclusive, HCMV inh -78
CCCN(C)C1CN(Cc2cn(Cc3cccc(C(F)(F)F)c3)nn2)S(=O)(=O)C1 (stereo not given)	HCMV inh -100 (no result: HCV inh, SARS PLP yeast, MARV entry inh, LASV entry inh)
Cc1ccc(C)c(OCCCCn2cnc3ccccc3c2=O)c1	none
CCC(=O)c1ccc2c(c1)N(CCCN(C)C)c1ccccc1S2	HCV inh inconclusive, MARV entry inh 21µM, LASV entry inh inconclusive (no result: SARS PLP yeast)
C[C@]12c3[nH]c4ccc(Cl)cc4c3CCN1C(=O)[C@@H](CC(=O)NCc1cccc(C(F)(F)F)c1)C[C@@H]2C(=O)N1CCOCC1	HCV inh 7.1µM (no result: MARV entry inh, LASV entry inh)
CCc1ccc(-c2nc(C(N)=O)c3[nH]c(=O)n(-c4ccccc4OC)c3n2)cc1	HCV inh inconclusive, FMDV inh inconclusive, HCMV inh -98 (no result: MARV entry inh, LASV entry inh)
CCOC(=O)C1CCCN(S(=O)(=O)c2ccc3[nH]c(=O)ccc3c2)C1 (stereo not given)	FMDV inh inconclusive (no result: HCV inh, SARS PLP yeast, MARV entry inh)
COc1ccc(C)cc1NC(=O)CN1C(=O)CCc2cc(S(=O)(=O)N3CCOCC3)ccc21	LASV entry inh inconclusive (no result: HCV inh, SARS PLP yeast, MARV entry inh)
COc1ccc(-c2nc3ccccc3n2Cc2ccc(C)cc2)cc1	HCV inh inconclusive (no result: SARS PLP yeast)
Cc1ccc(NC(=O)CN2C(=O)C3(SCC(=O)N3c3ccc(F)c(F)c3)c3ccccc32)c(C)c1 (stereo not given)	FMDV inh inconclusive (no result: HCV inh, SARS PLP yeast, MARV entry inh)
O=C(NCC1(N2CCOCC2)CCCC1)c1cnn(-c2nccc(-c3cccs3)n2)c1C1CC1	none (no result: HCV inh, SARS PLP yeast, MARV entry inh, LASV entry inh, HCMV inh)
Oc1ccc(Cl)cc1Cc1cc(Cl)ccc1O	HCV inh inconclusive, MARV entry inh inconclusive, LASV entry inh inconclusive, FMDV inh inconclusive, HCMV inh -89
O=C(CSc1nc2ccccc2c(=O)n1-c1ccc(F)cc1)Nc1ccc2c(c1)CCC2	HCV inh inconclusive, MARV entry inh inconclusive, LASV entry inh inconclusive, HCMV inh -68
CC1=[N+](C)c2ccc3ccccc3c2C1(C)C	HCV inh inconclusive, MARV entry inh inconclusive, LASV entry inh inconclusive, FMDV inh inconclusive, HCMV inh -84
CCN(CC)c1ccc(CN(C(=O)Cc2coc3ccc(C)cc23)C2CCS(=O)(=O)C2)cc1 (stereo not given)	LASV entry inh inconclusive (no result: HCV inh, SARS PLP yeast)
CCCCOc1ccc(C2=CSC3=NCCN23)cc1[N+](=O)[O-]	HCV inh inconclusive, MARV entry inh 22µM
COc1ccc(C(=O)n2cc(C(=O)c3cc(C)ccc3O)cn2)cc1	MARV entry inh inconclusive, HCMV inh -66.9
O=C(Nc1ccccc1N1CCOCC1)C1(c2ccc(Cl)cc2)CCC1	MARV entry inh inconclusive, FMDV inh inconclusive, HCMV inh -66
O=C(Nc1ccc(NC(=O)C2CC2)cn1)c1ccccc1	MARV entry inh inconclusive, LASV entry inh 5.6µM
O=C(NCC(c1ccco1)N1CCN(c2ccccc2F)CC1)c1cccs1 (stereo not given)	MARV entry inh inconclusive (no result: HCMV inh)
Cc1ccc(C)n1C1C(=O)N(C)c2ccc(Cl)cc21 (stereo not given)	none (no result: HCV inh, SARS PLP yeast, MARV entry inh, LASV entry inh, FMDV inh)
COC(=O)C1(C(=O)OC)CC(CO)C(=O)[C@@H]1c1ccccc1 (stereo not given in full)	none (no result: HCV inh, SARS PLP yeast, LASV entry inh, FMDV inh, HCMV inh)
CCCOc1cccc(C(=O)N(Cc2ccccc2)C2CCS(=O)(=O)C2)c1 (stereo not given)	MARV entry inh inconclusive, LASV entry inh inconclusive, HCMV inh -66
COc1ccc(CN2C(=O)/C(=C/c3ccncc3)SC2=S)cc1	HCV inh inconclusive, MARV entry inh inconclusive, LASV entry inh inconclusive, HCMV inh -72
O=C(CCSc1nc(-c2ccco2)cc(C(F)(F)F)n1)NCc1cccs1	HCV inh 10µM
Cc1cc(-n2c(SCC(=O)Nc3ccc(Br)cc3)nc3n[nH]c(C)c3c2=N)ccc1Cl	HCMV inh -75 (no result: MARV entry inh, LASV entry inh)
Cc1cccc(CN2C[C@H](Sc3ccccn3)C[C@H]2C(=O)Nc2ccc3sc(C)nc3c2)c1	none (no result: HCV inh, SARS PLP yeast, MARV entry inh, LASV entry inh, HCMV inh)
COCCn1c(CNC(=O)c2cc([N+](=O)[O-])ccc2Cl)nc2cccnc21	none (no result: HCV inh, SARS PLP yeast, MARV entry inh)

Screens: PubChem BioAssay, National Center for Advancing Translational Sciences (NCATS)
